Measurements from the supplement of paper PMC9492666.
Where a name gives a salt, the structure may show the parent alone.
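Further: viability read by CCK-8 kit in 96-well plates, part of a combination screen pairing lipid-metabolism-targeting compounds with erastin.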

What follows are compounds tested on HCC1937 (assay: relative cell viability, compound + erastin, vs DMSO (fraction of DMSO control); higher = less growth inhibition). Settings: 72 h.
`COc1cc([C@@H]2Oc3c(O)cc([C@H]4Oc5cc(O)cc(O)c5C(=O)[C@@H]4O)cc3[C@H]2CO)ccc1O` [Silychristin] + CCOc1ccccc1-n1c(C(C)N2CCN(C(=O)COc3ccc(Cl)cc3)CC2)nc2ccccc2c1=O [erastin] was tested, and the relative cell viability was 0.584. `CN(C)C(=N)NC(=N)N` [Metformin] + CCOc1ccccc1-n1c(C(C)N2CCN(C(=O)COc3ccc(Cl)cc3)CC2)nc2ccccc2c1=O [erastin] was tested, and the relative cell viability was 0.63. Compound `C[C@H]1N=C(N(C)C)N=C(N)N1` [Imeglimin hydrochloride] + CCOc1ccccc1-n1c(C(C)N2CCN(C(=O)COc3ccc(Cl)cc3)CC2)nc2ccccc2c1=O [erastin] has a relative cell viability of 0.69. Compound `O=S(=O)(Nc1ccc(C(O)(C(F)(F)F)C(F)(F)F)cc1)c1cccs1` + CCOc1ccccc1-n1c(C(C)N2CCN(C(=O)COc3ccc(Cl)cc3)CC2)nc2ccccc2c1=O [erastin] has a relative cell viability of 0.652. For `O=C(Nc1cnccc1Cl)N1CCN(Cc2ccc3c(c2)OC(F)(F)O3)CC1` + CCOc1ccccc1-n1c(C(C)N2CCN(C(=O)COc3ccc(Cl)cc3)CC2)nc2ccccc2c1=O [erastin], the relative cell viability was 0.486. `C[C@H](CCOc1cccc(CC(=O)O)c1)N(Cc1cccc(C(F)(F)F)c1Cl)CC(c1ccccc1)c1ccccc1` + CCOc1ccccc1-n1c(C(C)N2CCN(C(=O)COc3ccc(Cl)cc3)CC2)nc2ccccc2c1=O [erastin] showed a relative cell viability of 0.602. `CC(C)c1onc(-c2c(Cl)cccc2Cl)c1COc1ccc(/C=C/c2cccc(C(=O)O)c2)c(Cl)c1` + CCOc1ccccc1-n1c(C(C)N2CCN(C(=O)COc3ccc(Cl)cc3)CC2)nc2ccccc2c1=O [erastin] gave a relative cell viability of 0.722. `O=c1c(O[C@@H]2O[C@H](CO)[C@@H](O)[C@H](O)[C@H]2O)c(-c2ccc(O)cc2)oc2cc(O)cc(O)c12` [Astragalin] + CCOc1ccccc1-n1c(C(C)N2CCN(C(=O)COc3ccc(Cl)cc3)CC2)nc2ccccc2c1=O [erastin] gave a relative cell viability of 0.584. In the case of `C[C@@]12C[C@@H](c3ccoc3)OC(=O)[C@@H]1CC[C@]1(C)[C@H]2[C@@H]2C=C[C@@]1(O)C(=O)O2` [Columbin] + CCOc1ccccc1-n1c(C(C)N2CCN(C(=O)COc3ccc(Cl)cc3)CC2)nc2ccccc2c1=O [erastin], the relative cell viability is reported as 0.607. `O=c1cc(-c2ccc(O)c(-c3c(O)cc(O)c4c(=O)cc(-c5ccc(O)cc5)oc34)c2)oc2cc(O)cc(O)c12` [Amentoflavone] + CCOc1ccccc1-n1c(C(C)N2CCN(C(=O)COc3ccc(Cl)cc3)CC2)nc2ccccc2c1=O [erastin] showed a relative cell viability of 0.438. Compound `Cc1cc(=O)oc2c(O)c(O)ccc12` [7,8-Dihydroxy-4-methylcoumarin] + CCOc1ccccc1-n1c(C(C)N2CCN(C(=O)COc3ccc(Cl)cc3)CC2)nc2ccccc2c1=O [erastin] has a relative cell viability of 0.489. Work on `O=C1c2cc(CO)cc(O)c2C(=O)c2c(O[C@@H]3O[C@H](CO)[C@@H](O)[C@H](O)[C@H]3O)cccc21` [Aloe-emodin-8-O-beta-D-glucopyranoside] + CCOc1ccccc1-n1c(C(C)N2CCN(C(=O)COc3ccc(Cl)cc3)CC2)nc2ccccc2c1=O [erastin] yielded a relative cell viability of 0.493. Work on `CC(=O)N1CCN(c2ccc(OCC3COC(Cn4ccnc4)(c4ccc(Cl)cc4Cl)O3)cc2)CC1` (stereo not given) [Ketoconazole] + CCOc1ccccc1-n1c(C(C)N2CCN(C(=O)COc3ccc(Cl)cc3)CC2)nc2ccccc2c1=O [erastin] yielded a relative cell viability of 0.884. In the case of `COc1ccc(-c2cc(=O)c3c(O)c(OC)c(O)cc3o2)cc1OC` [Eupatilin] + CCOc1ccccc1-n1c(C(C)N2CCN(C(=O)COc3ccc(Cl)cc3)CC2)nc2ccccc2c1=O [erastin], the relative cell viability is reported as 0.431. `O=C(O)CCn1c2c(c3ccccc31)C[C@H](NS(=O)(=O)c1ccc(F)cc1)CC2` [Ramatroban] + CCOc1ccccc1-n1c(C(C)N2CCN(C(=O)COc3ccc(Cl)cc3)CC2)nc2ccccc2c1=O [erastin] was tested, and the relative cell viability was 0.494. `COc1ccc(C2(CNC(=O)c3ccc(NC(=O)c4ccco4)cc3)CCOCC2)cc1` + CCOc1ccccc1-n1c(C(C)N2CCN(C(=O)COc3ccc(Cl)cc3)CC2)nc2ccccc2c1=O [erastin] gave a relative cell viability of 0.518. Compound `COP(=O)(OC)OC(c1ccc(Cl)cc1)P(=O)(OC)OC` (stereo not given) [Mifobate] + CCOc1ccccc1-n1c(C(C)N2CCN(C(=O)COc3ccc(Cl)cc3)CC2)nc2ccccc2c1=O [erastin] has a relative cell viability of 0.875. Compound `O=C(Nc1ccc(C(O)(C(F)(F)F)C(F)(F)F)cc1)c1ccc(C(F)(F)F)cc1` + CCOc1ccccc1-n1c(C(C)N2CCN(C(=O)COc3ccc(Cl)cc3)CC2)nc2ccccc2c1=O [erastin] has a relative cell viability of 0.366. With `O=C(NCCN1CCC2(CC1)C(=O)NCN2c1ccccc1)c1ccc2ccccc2c1` + CCOc1ccccc1-n1c(C(C)N2CCN(C(=O)COc3ccc(Cl)cc3)CC2)nc2ccccc2c1=O [erastin] the relative cell viability was 0.392. For `CC1(N)CCN(c2cnc(-c3cccc(Cl)c3Cl)c(N)n2)CC1` [SHP099 hydrochloride] + CCOc1ccccc1-n1c(C(C)N2CCN(C(=O)COc3ccc(Cl)cc3)CC2)nc2ccccc2c1=O [erastin], the relative cell viability was 0.729.
